RORgamma inh = ROR gamma (mouse) transcription inhibition; P51450; hit rate 5.4% among 310,000; Potency, µM (top dose mostly 53.6 µM), without a hit: at the top dose activity change, negative = inhibition, actives largely listed as inhibitors; Drosophila S2 Gal4-RORgamma UAS-luciferase reporter, 20 h; further: potency means the concentration at half of the fitted maximal effect; on the % scale 0 is the no-effect control and ±100 the full control effect; nearly all actives have a fitted effect of over 60% in size
Target sequence (P51450 whole entry, looked up, the tested form may be a part): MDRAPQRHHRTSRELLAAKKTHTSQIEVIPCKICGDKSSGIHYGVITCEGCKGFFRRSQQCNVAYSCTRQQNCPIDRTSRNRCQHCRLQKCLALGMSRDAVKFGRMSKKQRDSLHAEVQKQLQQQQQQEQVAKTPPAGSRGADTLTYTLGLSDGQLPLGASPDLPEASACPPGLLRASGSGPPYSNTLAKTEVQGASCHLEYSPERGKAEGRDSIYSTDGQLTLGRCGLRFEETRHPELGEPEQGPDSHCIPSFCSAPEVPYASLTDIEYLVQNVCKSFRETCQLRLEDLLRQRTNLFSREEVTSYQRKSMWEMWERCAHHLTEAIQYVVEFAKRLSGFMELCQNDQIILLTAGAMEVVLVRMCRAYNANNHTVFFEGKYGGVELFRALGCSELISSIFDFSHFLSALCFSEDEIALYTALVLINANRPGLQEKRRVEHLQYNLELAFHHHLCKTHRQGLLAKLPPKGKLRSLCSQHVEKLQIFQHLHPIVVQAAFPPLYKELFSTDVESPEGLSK
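Luminescence from a UAS-regulated Photinus luciferase reporter in stably transfected Drosophila Schneider cells is measured; decreased signal marks ROR gamma inhibition. Fusion expression is induced by 700 uM copper sulfate for 20 hr.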
p53 reactivator = restores transcriptional activity of mutant p53 | H1299 p53-A138V BP100-luciferase reporter, luminescence, 24 h | Potency, µM (series often up to 92.2 µM), without a hit: at the highest dose activity change, positive = activation, usual class: activators | hit rate 0.063% among 320,000 | AID 504706; further: potency means the concentration at half of the fitted maximal effect; % of control where 0% means no effect; nearly all actives have a fitted effect of over 45% in size
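H1299 (p53-null), stable ts p53-A138V + BP100-Luc; 1000 cells/well, Opti-MEM/10% FBS; cpd 4 pt, 1:5; 24 h, 37 deg C, 5% CO2; detection reagent 10 min RT; luminescence.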
VP16 counter = counter-screen for ROR gamma inhibitors: Gal4-VP16 reporter; Drosophila S2 Gal4-VP16 UAS-luciferase, luminescence, 20 h; Potency, µM (highest dose often 53.6 µM), for inactives: top-dose activity, negative = inhibition, actives largely listed as inhibitors; hit rate 3.5% among 310,000;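 further: Gal4-VP16 expression switched on by copper sulfate through the metallothionein promoter; potency means the concentration at half of the fitted maximal effect; on the % scale 0 is the no-effect control and ±100 the full control effect; nearly all actives have a fitted effect of over 50% in size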
Giardia killer = kills Giardia lamblia; Giardia lamblia trophozoite viability; activity change, % at 7.66 µM, hits read low; hit rate 0.15% among 340,000; in the data active means activity change below about -80%; inconclusive means between about -30% and that limit;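 further: parasites exposed to compound for two days anaerobically before the ATP read; on the % scale 0 is the no-effect control and ±100 the full control effect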
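Giardia lamblia trophozoites (100 cells/well) were incubated with compounds for 48 h at 37 deg C under anaerobic conditions. Viability was read as ATP content by one-step luminescence after 15-30 min at room temperature.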
BRCA1 expr up = BRCA1 expression activation. MCF7-BRCA1-FFLuc reporter, luminescence, 48 h; response scale: scaled: vehicle 0%, 10 µM genistein 100%. Potency, µM (titrated, usually from 46.1 µM), inactives show at the top dose activation, most hits filed as activators. hit rate 1.1% among 380,000. AID 624202; further: potency means the concentration at half of the fitted maximal effect; nearly all actives have a fitted effect of over 80% in size
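First, MCF7-BRCA1-FFLuc cells (2000/well) attach for 2 h; next, compounds are pin-added and incubated 48 h at 37 °C; finally, luciferase reagent is added and luminescence read after 15 min.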
ELG1 repair inh = blocks ELG1-dependent DNA repair in HEK293T cells | HEK293T ELG1-luciferase reporter, luminescence, 16 h; DNA damage induced by 5-fluorouridine | Potency, µM (titrated, usually from 46.1 µM), for the others: at the top dose activity change, negative = inhibition, actives largely listed as inhibitors | hit rate 2.3% among 330,000; further: potency means the concentration at half of the fitted maximal effect; on the % scale 0 is the no-effect control and ±100 the full control effect; nearly all actives have a fitted effect of over 55% in size
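In this reporter screen, reduction of luminescence relative to DMSO vehicle indicated activity. Compounds and 5-fluorouridine were added together to 2,000 cells per well, incubated for 16 hr at 37 °C, then developed with ONE-Glo.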
* marks the source's active call; other numbers are inactive results; ? = inconclusive; · = not tested or not shown. Hits are enriched below; roughly 7.6% of the tested compounds scored in any of these assays. Unless noted, the call rests on the fitted dose curve; in most records, active means well fitted curve in the direction sought with a large enough effect; inconclusive means small, poorly fitted or top-dose-only effect, or another doubt; inactive means no such curve, though single readings can be large; an effect the other way counts as inactive or inconclusive.

SMILES	RORgamma inh	p53 reactivator	VP16 counter	Giardia killer	BRCA1 expr up	ELG1 repair inh
COc1ccc(C(=O)Nc2cc(OC)cc3cccnc23)cc1	14%	-1%	3%	0	-26%	11%
Cc1ccc(-n2ncc(Cl)c2C(=O)NCc2ccccc2)cc1	35%	8%	6%	9	11µM*	?
Cc1ccc(-n2c(SCc3ccccc3)nc3c([nH]c4ccccc43)c2=O)cc1	·	·	·	·	23%	·
S=c1[nH]c(-c2ccccc2)cn1/N=C/c1ccncc1	6.3µM*	-3%	-14%	-6	18%	-13%
COc1ccc(C2Nc3ccccc3C(=O)N2O)cc1CN1CCOCC1 (centres undefined)	8%	25%	-2%	-28	-20%	-5%
COc1ccc(/C=C2\SC(=Nc3ccccc3Cl)NC2=O)c(OC)c1	·	·	·	·	-36%	·
O=[N+]([O-])c1cccc(-c2ccc(/C=N/Nc3nc(N4CCCCC4)nc(N4CCCCC4)n3)o2)c1	10µM*	0%	-6%	10	-42%	?
Cc1ccc(-n2c(-c3ccc(Cl)cc3)n[nH]c2=S)c(C)c1	1.4µM*	·	1.1µM*	24	-6%	-4%
O=C(Nc1ccc(-c2cnco2)cc1)c1ccccc1	1%	16%	0%	-6	2.8µM*	?
Nc1nonc1-n1nnc(C(=O)N/N=C/c2cc(Br)ccc2O)c1CNc1ccccc1	5µM*	0%	7.1µM*	?	-21%	?
CSc1ccccc1C(=O)Nc1nc2ccccc2[nH]1	5µM*	?	?	-5	52%	?
Nc1ccc(S(=O)(=O)Nc2ccccn2)cc1	6%	-2%	0%	10	15%	5%
Cc1cc(C)cc(NC(=O)C(=O)NCCCN2CCCC2=O)c1	·	9%	·	8	84%	?
Cc1cccc(S(=O)(=O)NC(=O)C2(C)CCN2C(=O)c2ccccc2CCc2ccccc2)c1 (centres undefined)	·	·	·	·	-7%	·
Cc1cc2c(cc1S(=O)(=O)CCC(=O)NC1CCC(C)CC1)OCC(=O)N2 (centres undefined)	-15%	9%	-2%	-6	-10%	17%
COc1cc2oc(=O)cc(CN3CCCC3)c2cc1Cl	·	·	·	·	13%	·
Cc1ccccc1NC(=S)NC(=O)c1cncc(Br)c1	?	-1%	?	2	-2%	-18%
CCOC(=O)C1(C)CCN1C(=O)c1ccccc1C (centres undefined)	·	·	·	·	4%	·
Cc1cc(CNC(=O)c2cc(COc3ccc(F)c(F)c3)on2)nn1C	15%	-14%	-12%	20	8.9µM*	?
O=C(NNc1nc2ccccc2s1)Nc1ccccc1	?	?	-27%	-8	?	?
Cc1cc(NC(=O)c2ccc(NC(=O)C(C)Oc3ccccc3)cc2)no1 (centres undefined)	?	5%	?	-6	13µM*	-24%
Cc1ccc(NS(=O)(=O)c2ccc(Cl)c(C(=O)Nc3ccccc3-c3nc4ccccc4[nH]3)c2)cc1C	?	9%	-9%	0	-78%	9.2µM*
CCN1C(=O)C(CC(=O)Nc2ccc(OC)cc2)N(CCc2ccccc2F)C1=S (centres undefined)	?	0%	4%	11	-54%	16µM*
Cc1ccc(N=N/C(=C\O)C(=O)c2ccc(Cl)cc2)cc1	-36%	19%	?	3	-70%	-7%
Cn1c(=N)n(CC(=O)c2ccc(F)cc2)c2ccccc21	8.9µM*	-4%	11µM*	-2	-77%	?
CC1CN(c2nc(-c3ccccc3)nc3ccccc23)CC(C)O1 (centres undefined)	-30%	4%	-2%	-3	-31%	13µM*
Cc1[nH]n(-c2ncc(-c3ccccc3)s2)c(=O)c1C(c1ccc(Br)cc1)C(C#N)C#N (centres undefined)	11µM*	·	13µM*	20	4%	?
N#C/C(=C\c1ccc(OCc2ccc(Br)cc2)cc1)C(=O)Nc1cccc(C(=O)O)c1	11%	?	-21%	3	7.1µM*	?

Assay outcomes from PubChem BioAssay.
